The results in this text go back to the supplement of paper PMC10849652.

Of roughly 7,900 targets only a part is listed; those with a hit were picked by preference. About 0.6% of all pairs of compound and target were hits. Values without a mark were called inactive.

Holding throughout (test): log2 fold change, soluble protein after heating vs DMSO (PISA); higher = thermal stabilisation; K562 cells, 10 uM, 30 min; active = over 0.2 and 3.5 SD of the protein, either way, in both replicates (recomputed)
Compound in one experiment: C#Cc1cccc(Nc2ncnc3cc(OCCOC)c(OCCOC)cc23)c1 [erlotinib]
The method, boiled down: (§1)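 Thermal stability values are relative to control samples and come from duplicates. They are expressed as log2 fold changes. For measurement, K562 cells (2×10^6 cells/mL) received 10 μM compound for 30 min, and aliquots were heated for 3 min over 48°C-58°C, pooled, and extracted at 4°C in PBS with 0.5% NP-40. Soluble protein, the supernatant after 21,000xg for 90 min, was quantified by TMTpro 16plex LC-MS/MS with equalised channel sums.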

Compound in experiment [1]: C1=CC(=C(C=C1Cl)C2=NC3=NC=CN=C3C(=N2)NC4=CC=NC=C4)F
The method, boiled down:
as §1

Compound in experiment [2]: C1=CC(=CC=C1C2=NC3=C(N2)C=C(C=C3)C(=O)N)OC4=CC=C(C=C4)Cl
The method, boiled down: as §1

Compound in experiment [3]: C1=CC2=NC=CN=C2C=C1/C=C/3\C(=O)NC(=O)S3
The method, boiled down: as §1

Compound in experiment [4]: C1CCN(C1)C(=O)NC2=CC=CC(=C2)NC3=NC=C(C(=N3)NCCC4=CN=CN4)Br
The method, boiled down:
as §1

Compound in experiment [5]: C1CN(CCC1(CC2=CC=C(C=C2)Cl)N)C3=NC=NC4=C3C=CN4
The method, boiled down:
as §1

Compound in a further experiment: C1COCCN1CCN2C3=CC=CC=C3N=C2NC(=O)C4=CC(=CC=C4)[N+](=O)[O-] [IRAK-1-4 Inhibitor I]
The method, boiled down:
as §1

Compound in another experiment: C=CC(=O)N1CCC[C@@H](n2nc(-c3ccc(Oc4ccccc4)cc3)c3c(N)ncnc32)C1 [ibrutinib]
The method, boiled down: as §1

Compound in experiment [6]: CC(C)(O)CC(=O)NCCn1ccc2ncnc(Nc3ccc(Oc4cccc(C(F)(F)F)c4)c(Cl)c3)c21
The method, boiled down: as §1

Compound in experiment [7]: CC(C)C1=C2N=C(C=C(N2N=C1)NCC3=CC=CC=C3)NCCCCCCN
The method, boiled down: as §1

Compound in another experiment: CC(C)N(C[C@H]1O[C@@H](n2cnc3c(N)ncnc32)[C@H](O)[C@@H]1O)[C@H]1C[C@@H](CCc2nc3cc(C(C)(C)C)ccc3[nH]2)C1 [pinometostat]
The method, boiled down: as §1

Compound in experiment [8]: CC1=C(C(CC(=O)N1)C2=CC=C(C=C2)C(F)(F)F)C(=O)NC3=C(C=C4C(=C3)C=NN4)F
The method, boiled down:
as §1

Compound in experiment [9]: CC1=C(C2=C(C=C1)C(=O)C3=CC=CC=C3N2CCCN)C
The method, boiled down:
as §1

Compound in experiment [10]: C1=CC=C(C=C1)C2=NC(=C(N2)C3=CC=NC=C3)C4=CC(=C(C=C4)Cl)O
The method, boiled down:
as §1

Compound in another experiment: CC(C)(C)Cn1c(N)nc2ccc(-c3[nH]c(C(C)(C)C)nc3-c3ccc(F)cc3)nc21 [ralimetinib]
The method, boiled down:
as §1

Compound in experiment [11]: CC(C)C[C@@H](C=O)NC(=O)[C@H](CC(C)C)NC(=O)[C@H](CC(C)C)NC(=O)OCc1ccccc1
The method, boiled down: as §1

Compound in experiment [12]: C/C(=N\NC(=O)C1=CC(=CC=C1)S(=O)(=O)N2CCOCC2)/C3=C(C=CC(=C3)Cl)O
The method, boiled down: as §1

Compound in experiment [13]: C1=CC2=C(C=CC(=C2)/C=C\3/C(=O)NC(=NCC4=CC=CS4)S3)N=C1
The method, boiled down: as §1

Compound in experiment [14]: C1=CC=C2C(=C1)C3=NNC4=CC=CC(=C43)C2=O
The method, boiled down: as §1

Compound in experiment [15]: CC(=O)c1cnc2ccc(-c3cc(Cl)c(O)c(Cl)c3)nc2c1N[C@H]1CC[C@H](CN(C)C)CC1
The method, boiled down:
as §1

Sequence of UniProt Q9C099 (Q9C099 whole entry, looked up): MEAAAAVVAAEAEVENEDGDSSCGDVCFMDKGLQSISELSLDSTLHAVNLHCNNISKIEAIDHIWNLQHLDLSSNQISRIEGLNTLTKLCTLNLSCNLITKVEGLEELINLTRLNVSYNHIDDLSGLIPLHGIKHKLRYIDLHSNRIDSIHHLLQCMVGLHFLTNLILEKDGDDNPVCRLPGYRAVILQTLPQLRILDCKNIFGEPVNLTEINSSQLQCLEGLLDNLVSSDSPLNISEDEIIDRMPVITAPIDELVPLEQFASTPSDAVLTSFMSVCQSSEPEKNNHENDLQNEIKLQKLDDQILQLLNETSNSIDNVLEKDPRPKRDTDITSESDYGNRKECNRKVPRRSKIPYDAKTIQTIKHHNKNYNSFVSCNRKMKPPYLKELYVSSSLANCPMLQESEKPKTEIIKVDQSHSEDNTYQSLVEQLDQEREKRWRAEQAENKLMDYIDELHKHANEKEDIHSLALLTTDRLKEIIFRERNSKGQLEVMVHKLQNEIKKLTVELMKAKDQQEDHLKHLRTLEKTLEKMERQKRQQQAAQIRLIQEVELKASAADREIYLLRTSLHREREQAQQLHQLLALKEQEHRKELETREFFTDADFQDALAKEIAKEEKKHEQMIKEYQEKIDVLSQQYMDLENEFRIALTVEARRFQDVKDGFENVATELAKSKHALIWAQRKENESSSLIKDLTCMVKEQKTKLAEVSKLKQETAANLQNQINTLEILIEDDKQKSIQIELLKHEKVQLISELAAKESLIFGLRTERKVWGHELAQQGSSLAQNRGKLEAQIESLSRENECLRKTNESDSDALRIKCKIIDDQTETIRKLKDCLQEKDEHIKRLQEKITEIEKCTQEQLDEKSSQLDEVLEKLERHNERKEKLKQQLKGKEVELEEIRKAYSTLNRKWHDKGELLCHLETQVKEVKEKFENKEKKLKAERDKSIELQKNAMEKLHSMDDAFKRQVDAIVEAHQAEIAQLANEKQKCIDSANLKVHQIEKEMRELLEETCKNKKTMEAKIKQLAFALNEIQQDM
Sequence of UniProt Q16539 (Q16539 whole entry, looked up): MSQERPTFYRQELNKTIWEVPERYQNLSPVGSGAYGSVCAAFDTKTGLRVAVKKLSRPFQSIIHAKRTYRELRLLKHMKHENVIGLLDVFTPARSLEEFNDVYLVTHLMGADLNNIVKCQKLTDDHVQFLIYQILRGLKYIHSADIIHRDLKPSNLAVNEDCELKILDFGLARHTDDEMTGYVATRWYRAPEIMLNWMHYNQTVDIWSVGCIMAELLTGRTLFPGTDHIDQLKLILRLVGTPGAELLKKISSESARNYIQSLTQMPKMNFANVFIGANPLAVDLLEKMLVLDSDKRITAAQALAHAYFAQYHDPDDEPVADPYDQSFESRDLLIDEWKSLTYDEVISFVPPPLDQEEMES
Sequence of UniProt Q9UPY8 (Q9UPY8 whole entry, looked up): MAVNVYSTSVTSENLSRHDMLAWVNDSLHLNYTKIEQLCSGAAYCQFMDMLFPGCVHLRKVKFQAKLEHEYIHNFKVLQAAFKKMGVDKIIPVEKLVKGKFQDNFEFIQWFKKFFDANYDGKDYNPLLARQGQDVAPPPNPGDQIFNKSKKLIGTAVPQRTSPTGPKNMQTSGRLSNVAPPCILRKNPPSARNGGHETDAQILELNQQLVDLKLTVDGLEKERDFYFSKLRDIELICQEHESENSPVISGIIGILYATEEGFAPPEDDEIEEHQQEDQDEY
Sequence of UniProt Q15759 (Q15759 whole entry, looked up): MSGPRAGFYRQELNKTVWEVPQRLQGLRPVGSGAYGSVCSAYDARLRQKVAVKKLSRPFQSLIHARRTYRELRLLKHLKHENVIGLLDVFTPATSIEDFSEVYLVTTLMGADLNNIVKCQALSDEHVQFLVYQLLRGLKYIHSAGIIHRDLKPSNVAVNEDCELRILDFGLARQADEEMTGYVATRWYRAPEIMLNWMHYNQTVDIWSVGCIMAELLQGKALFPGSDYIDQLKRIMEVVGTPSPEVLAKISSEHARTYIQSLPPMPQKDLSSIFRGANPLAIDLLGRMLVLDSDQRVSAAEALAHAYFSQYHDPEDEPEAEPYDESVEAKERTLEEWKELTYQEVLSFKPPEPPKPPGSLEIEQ
Sequence of UniProt Q12851 (Q12851 whole entry, looked up): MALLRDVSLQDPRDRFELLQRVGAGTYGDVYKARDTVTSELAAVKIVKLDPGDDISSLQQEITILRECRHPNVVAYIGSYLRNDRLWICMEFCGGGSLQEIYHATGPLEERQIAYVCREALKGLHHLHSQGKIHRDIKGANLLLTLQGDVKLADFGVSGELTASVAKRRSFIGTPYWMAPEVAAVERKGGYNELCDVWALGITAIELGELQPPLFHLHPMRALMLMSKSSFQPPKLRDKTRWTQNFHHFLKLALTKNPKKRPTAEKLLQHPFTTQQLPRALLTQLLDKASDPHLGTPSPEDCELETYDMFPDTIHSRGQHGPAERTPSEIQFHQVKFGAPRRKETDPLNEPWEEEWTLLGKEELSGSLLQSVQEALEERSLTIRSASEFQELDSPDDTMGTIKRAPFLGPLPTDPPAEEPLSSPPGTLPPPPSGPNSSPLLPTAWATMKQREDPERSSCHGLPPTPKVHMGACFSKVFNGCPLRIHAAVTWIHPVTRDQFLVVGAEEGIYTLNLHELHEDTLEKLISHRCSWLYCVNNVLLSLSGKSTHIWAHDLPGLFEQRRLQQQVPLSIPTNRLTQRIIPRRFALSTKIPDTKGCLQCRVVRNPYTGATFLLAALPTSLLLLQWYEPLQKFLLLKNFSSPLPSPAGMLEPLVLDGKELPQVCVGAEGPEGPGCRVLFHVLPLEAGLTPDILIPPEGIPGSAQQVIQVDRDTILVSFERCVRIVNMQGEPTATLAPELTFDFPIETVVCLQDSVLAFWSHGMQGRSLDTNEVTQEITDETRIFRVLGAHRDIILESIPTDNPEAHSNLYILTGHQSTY
Sequence of UniProt Q6NUT3 (Q6NUT3 whole entry, looked up): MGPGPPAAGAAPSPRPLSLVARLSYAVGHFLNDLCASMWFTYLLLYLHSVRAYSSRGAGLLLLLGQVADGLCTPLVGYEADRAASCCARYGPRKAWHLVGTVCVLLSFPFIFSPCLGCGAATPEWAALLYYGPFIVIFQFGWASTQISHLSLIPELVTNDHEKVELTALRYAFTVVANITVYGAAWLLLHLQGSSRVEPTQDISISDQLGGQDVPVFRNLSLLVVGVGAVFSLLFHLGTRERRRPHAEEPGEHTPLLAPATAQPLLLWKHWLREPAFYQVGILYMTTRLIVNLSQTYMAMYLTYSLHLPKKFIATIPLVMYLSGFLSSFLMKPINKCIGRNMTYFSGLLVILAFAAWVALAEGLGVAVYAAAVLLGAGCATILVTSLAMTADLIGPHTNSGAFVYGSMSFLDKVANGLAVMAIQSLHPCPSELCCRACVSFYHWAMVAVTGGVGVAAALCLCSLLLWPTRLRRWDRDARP
Sequence of UniProt P02545 (P02545 whole entry, looked up): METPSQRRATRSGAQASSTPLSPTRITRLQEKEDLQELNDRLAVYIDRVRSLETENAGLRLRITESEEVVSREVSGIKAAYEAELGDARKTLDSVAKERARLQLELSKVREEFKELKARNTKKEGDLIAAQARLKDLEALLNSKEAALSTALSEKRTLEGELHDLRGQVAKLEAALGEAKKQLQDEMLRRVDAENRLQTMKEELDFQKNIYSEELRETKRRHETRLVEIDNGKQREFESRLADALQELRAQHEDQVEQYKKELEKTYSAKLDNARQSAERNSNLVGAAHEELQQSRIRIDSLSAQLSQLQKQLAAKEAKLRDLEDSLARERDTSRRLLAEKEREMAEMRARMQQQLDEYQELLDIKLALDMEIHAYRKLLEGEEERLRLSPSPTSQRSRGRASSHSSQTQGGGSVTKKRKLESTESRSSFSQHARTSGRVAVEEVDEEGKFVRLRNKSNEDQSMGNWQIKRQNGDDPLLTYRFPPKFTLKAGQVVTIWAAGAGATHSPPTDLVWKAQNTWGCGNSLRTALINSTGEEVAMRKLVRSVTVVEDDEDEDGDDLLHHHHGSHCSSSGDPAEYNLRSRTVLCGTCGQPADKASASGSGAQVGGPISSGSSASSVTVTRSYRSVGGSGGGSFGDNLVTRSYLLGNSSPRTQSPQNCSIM
Sequence of UniProt Q7L590 (Q7L590 whole entry, looked up): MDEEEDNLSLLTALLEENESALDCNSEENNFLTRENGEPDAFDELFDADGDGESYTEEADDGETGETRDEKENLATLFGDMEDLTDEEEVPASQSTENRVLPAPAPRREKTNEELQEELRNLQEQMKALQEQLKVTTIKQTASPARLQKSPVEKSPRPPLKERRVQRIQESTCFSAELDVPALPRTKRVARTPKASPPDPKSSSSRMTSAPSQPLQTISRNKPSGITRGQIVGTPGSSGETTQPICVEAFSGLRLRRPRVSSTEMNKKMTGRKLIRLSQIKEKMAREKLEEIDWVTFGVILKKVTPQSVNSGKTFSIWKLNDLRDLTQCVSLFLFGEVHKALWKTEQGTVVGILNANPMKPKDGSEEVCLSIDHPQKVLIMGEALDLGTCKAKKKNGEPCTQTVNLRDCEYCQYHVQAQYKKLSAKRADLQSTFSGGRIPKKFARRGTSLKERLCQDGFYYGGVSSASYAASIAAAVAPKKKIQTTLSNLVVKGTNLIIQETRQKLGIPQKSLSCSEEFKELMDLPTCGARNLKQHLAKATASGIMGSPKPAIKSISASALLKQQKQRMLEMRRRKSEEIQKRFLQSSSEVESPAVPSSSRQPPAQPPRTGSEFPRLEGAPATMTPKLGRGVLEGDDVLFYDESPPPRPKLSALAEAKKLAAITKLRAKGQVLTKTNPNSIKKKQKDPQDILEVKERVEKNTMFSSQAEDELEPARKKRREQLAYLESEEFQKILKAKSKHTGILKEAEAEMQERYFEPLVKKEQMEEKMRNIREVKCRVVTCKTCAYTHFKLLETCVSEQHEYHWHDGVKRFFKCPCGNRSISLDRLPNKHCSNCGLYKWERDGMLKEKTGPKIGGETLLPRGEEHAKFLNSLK

Turning to MCM10 (UniProt Q7L590), the log2 fold change is -0.066 in the experiment with erlotinib; 0.205 in experiment [1]; 0.039 in [2]; -0.054 in [3]; -0.153 in experiment [4]; 0.125 in experiment [5]. Further, the log2 fold change with IRAK-1-4 Inhibitor I is 0.096; with ibrutinib, 0.018; in experiment [6] it was -0.115; in experiment [7] it was 0.015; with pinometostat it was -0.108; in experiment [8], 0.07. Besides, in [9], the log2 fold change is -0.037.
As to MAPK11 (UniProt Q15759), the log2 fold change with erlotinib is 0.169; in experiment [2], -0.28; in experiment [10], 0.744; in experiment [4] it was -0.56; in [5] it was 0.309; with IRAK-1-4 Inhibitor I it was -0.22. Also, the log2 fold change with ralimetinib is 1.47 (active); in [7], -0.853; in experiment [11], -0.091; in the experiment with pinometostat, -0.111; in experiment [9], 0.103.
Regarding IPP (UniProt Q9Y573), the log2 fold change in experiment [12] was 0.091; in experiment [13], 0.083; in experiment [3], -0.17; in [14] it was 0.139; with ibrutinib, 0.041; in experiment [15], -0.084.
With LDLRAP1 (UniProt Q5SW96), the log2 fold change in the experiment with erlotinib was -0.017; in experiment [2], 0.252; in experiment [3], 0.199; in experiment [10] it was -0.118; with IRAK-1-4 Inhibitor I, 0.013; with ibrutinib, -0.177. For the same target, the log2 fold change with ralimetinib is -0.032; in experiment [7], -0.541 (active); in [11] it was 0.028; in the experiment with pinometostat, 0.318.
For MAPK7 (UniProt Q13164), the log2 fold change in [12] is 0.095; in experiment [1] it was 0.02; in [13], 0; in experiment [14] it was 0.14; with IRAK-1-4 Inhibitor I, -0.033; in [15] it was 1.41 (active). In addition, the log2 fold change in [6] is 0.008; in the experiment with pinometostat, 0.105.
Turning to LMNA isoform 2 (UniProt P02545), the log2 fold change is -0.022 in experiment [4], 0.146 in experiment [5] and -0.128 in experiment [9].
MFSD12 isoform 3 (UniProt Q6NUT3): the log2 fold change with erlotinib is 0.062; in experiment [12], -0.062; in [2], 0.077; in experiment [13], -0.035; in experiment [14], 0.024; in experiment [4], -0.088. For the same target, the log2 fold change was -0.099 in experiment [5], -0.002 in experiment [15], -0.474 (active) in experiment [7] and -0.066 in experiment [9].
Turning to MFSD11 (UniProt O43934), the log2 fold change in experiment [12] is 0.001; in experiment [1], 0.007; in experiment [13], 0.047; in experiment [3], 0.043; in experiment [14] it was -0.067; in experiment [4], 0.06. The log2 fold change in experiment [5] is 0.219; with IRAK-1-4 Inhibitor I, 0.015; in the experiment with ibrutinib, 0.006; in [15] it was -0.029; in [6] it was -0.008; in the experiment with pinometostat, -0.009. In addition, the log2 fold change in experiment [8] is 0.031; in experiment [9], 0.095.
In the case of MAPRE3 isoform 2 (UniProt Q9UPY8), the log2 fold change in experiment [12] was -0.003; in [13] it was -0.18; in experiment [14], -0.073; in experiment [4], 0.012; in [5] it was -0.097; with IRAK-1-4 Inhibitor I, -0.384. The log2 fold change is -0.139 in [15], -0.101 with pinometostat, 0.029 in experiment [8] and 0.109 in experiment [9].
As to MAP4K2 (UniProt Q12851), the log2 fold change in [3] is -0.122; in [4] it was -0.413; in [5], -0.172; in the experiment with IRAK-1-4 Inhibitor I it was 0.073; with ibrutinib, -0.071; with pinometostat it was 0.113. The log2 fold change in [8] was 0.003; in experiment [9] it was 0.021.
For the target KIF21A (UniProt H0YI78), the log2 fold change is 0.077 with erlotinib; -0.137 in experiment [2]; 0.1 in experiment [10]; 0.366 with ralimetinib; -0.158 in experiment [7]; 0.012 in [11].
Turning to MAPK14 (UniProt Q16539), the log2 fold change with erlotinib is 0.238; in [12], 0.106; in experiment [2], -0.116; in experiment [13], -0.054; in experiment [3] it was 0.001; in experiment [10], 1.04 (active). For the same target, the log2 fold change was 0.174 in experiment [14]; 0.051 in [4]; -0.072 in [5]; -0.048 with IRAK-1-4 Inhibitor I; 0.016 with ibrutinib; 0.793 (active) in [15]. Moreover, the log2 fold change with ralimetinib is 1.52 (active); in experiment [7], -0.178; in experiment [11], -0.135; with pinometostat, -0.09; in experiment [8], -0.234; in [9], 0.062.
For KCNK5 (UniProt O95279), the log2 fold change is -0.101 in the experiment with erlotinib; -0.128 in experiment [1]; 0.077 in experiment [2]; 0.095 in experiment [3]; -0.033 with IRAK-1-4 Inhibitor I; 0.019 in the experiment with ibrutinib. Besides, the results for the log2 fold change (in experiment [6]; in experiment [7]; with pinometostat) were -0.209, -2.03 (active) and 0, respectively.
For LRRCC1 (UniProt Q9C099), the log2 fold change was -0.671 (active) in experiment [12]; 0.088 in experiment [13]; 0.257 in [10]; 0.123 in [14]; 0.121 in [4]; 0.101 in experiment [5]. In addition, the log2 fold change in [15] is 0.047; with ralimetinib, 0.043; in experiment [11], 0.237; in experiment [9], 0.109.
With LOX (UniProt P28300), the log2 fold change with erlotinib is -0.245; in [2] it was 0.315; in [3], 0.038; with ibrutinib, 0.074; in [7] it was -0.218; in experiment [8], 0.144.
